Experimental data from PubChem BioAssay (Tox21).
Records with an inconclusive call do not appear. Activity calls are given as the source filed them. Calls come from the whole dose curve; as a rule, active = well fitted curve in the direction sought with a large enough effect in the repeat runs; inconclusive = weak or mixed curves; inactive = no such curve, though single readings can be large; an effect the other way counts as inactive or inconclusive.

Key:
[1] = A CellTox Green Cytotoxicity Assay to monitor cytotoxicity in HEK293 cells - 40 hour (AID 1224871); note: nearly all actives have a fitted effect of over 45% in size
In short: (§1)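 Dead-cell fluorescence measured kinetically: asymmetric cyanine dye, HEK293, 600 cells/well, 5 h settle, 23 nL cpd/DMSO, 37 C, reads 0–40 h every 8 h.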

[2] = qHTS RealTime-Glo MT Cell Viability Assay in HEK293 cells - 16 hour (AID 1224872); note: top concentration of the series differs between compounds; nearly all actives have a fitted effect of over 50% in size
In short: (§2)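 Homogeneous bioluminescent viability format in HEK293 cells (600 cells/well). Following 5 h at 37 C/5% CO2, 23 nL compound was pintooled; the signal was measured repeatedly during 40 h incubation.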

[3] = qHTS RealTime-Glo MT Cell Viability Assay in HepG2 cells - 8 hour (AID 1224873); note: nearly all actives have a fitted effect of over 55% in size
In short: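 Real-time viability: cells seeded at 600 per well together with NanoLuc and cell-permeant prosubstrate, compounds added after 5 h incubation. Luminescence tracked at 0, 8, 16, 24, 32 and 40 h of exposure.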

[4] = qHTS RealTime-Glo MT Cell Viability Assay in HEK293 cells - 40 hour (AID 1224874); conditions: RealTime-Glo luminescence; max response: active compounds read low; note: nearly all actives have a fitted effect of over 50% in size
In short: (§3)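 600 HEK293 cells per well, dispensed already mixed with RealTime-Glo MT reagents. Compound dosing came 5 h later. The same wells were read for luminescence at 0, 8, 16, 24, 32 and 40 h of exposure at 37 C.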

[5] = A CellTox Green Cytotoxicity Assay to monitor cytotoxicity in HEK293 cells - 24 hour (AID 1224875); note: series mostly up to about 77 µM; nearly all actives have a fitted effect of over 45% in size
In short: as §1

[6] = A CellTox Green Cytotoxicity Assay to monitor cytotoxicity in HepG2 cells - 16 hour (AID 1224876); note: nearly all actives have a fitted effect of over 45% in size
In short: (§4)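 First, HepG2 cells (600/well) mixed with reagent were plated; second, after 5 h at 37 C they received compounds via pintool; third, fluorescence was measured at 0 h through 40 h at 8 h intervals.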

[7] = qHTS RealTime-Glo MT Cell Viability Assay in HepG2 cells - 32 hour (AID 1224877); note: nearly all actives have a fitted effect of over 55% in size
In short: (§5)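 Cell number in HepG2 cultures estimated from NanoLuc luminescence generated by metabolic reduction of a prosubstrate by living cells. The homogeneous, nonlytic format allowed repeated reads at 0, 8, 16, 24, 32 and 40 h of compound exposure.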

[8] = A CellTox Green Cytotoxicity Assay to monitor cytotoxicity in HepG2 cells - 24 hour (AID 1224878); note: nearly all actives have a fitted effect of over 45% in size
In short: as §4

[9] = A CellTox Green Cytotoxicity Assay to monitor cytotoxicity in HepG2 cells - 40 hour (AID 1224879); note: nearly all actives have a fitted effect of over 40% in size
In short: as §4

[10] = qHTS RealTime-Glo MT Cell Viability Assay in HEK293 cells - 0 hour (AID 1224880)
In short: as §3

[11] = A CellTox Green Cytotoxicity Assay to monitor cytotoxicity in HEK293 cells - 32 hour (AID 1224881); note: nearly all actives have a fitted effect of over 40% in size
In short: as §1

[12] = A CellTox Green Cytotoxicity Assay to monitor cytotoxicity in HepG2 cells - 0 hour (AID 1224882); note: nearly all actives have a fitted effect of over 35% in size
In short: as §4

[13] = A CellTox Green Cytotoxicity Assay to monitor cytotoxicity in HepG2 cells - 32 hour (AID 1224883); note: nearly all actives have a fitted effect of over 50% in size
In short: as §4

[14] = A CellTox Green Cytotoxicity Assay to monitor cytotoxicity in HEK293 cells - 8 hour (AID 1224884); note: nearly all actives have a fitted effect of over 35% in size
In short: as §1

[15] = qHTS RealTime-Glo MT Cell Viability Assay in HepG2 cells - 16 hour (AID 1224885); note: nearly all actives have a fitted effect of over 50% in size
In short: as §5

[16] = qHTS RealTime-Glo MT Cell Viability Assay in HEK293 cells - 24 hour (AID 1224886)
In short: as §2

[17] = qHTS RealTime-Glo MT Cell Viability Assay in HEK293 cells - 8 hour (AID 1224887)
In short: as §3

[18] = A CellTox Green Cytotoxicity Assay to monitor cytotoxicity in HEK293 cells - 16 hour (AID 1224888); note: nearly all actives have a fitted effect of over 35% in size
In short: as §1

[19] = qHTS RealTime-Glo MT Cell Viability Assay in HepG2 cells - 0 hour (AID 1224889); note: nearly all actives have a fitted effect of over 50% in size
In short: as §5

[20] = A CellTox Green Cytotoxicity Assay to monitor cytotoxicity in HepG2 cells - 8 hour (AID 1224890); note: nearly all actives have a fitted effect of over 45% in size
In short: as §4
% is set by controls: 0 for no effect and ±100 for the full control effect.

O=C(CCN1CC1)OCC(CO)(COC(=O)CCN1CC1)COC(=O)CCN1CC1
inactive: Potency [1] | Potency [2] | Potency [3] | max response [4] 0.103% | Potency [5] | Potency [6] | Potency [7] | Potency [8] | Potency [9] | outcome [10] | Potency [11] | outcome [12] | Potency [13] | Potency [14] | Potency [15] | Potency [16] | Potency [17] | Potency [18]

O=C(O)C(Br)CBr (centres undefined)
inactive: Potency [1] | Potency [2] | Potency [3] | max response [4] 26% | Potency [5] | Potency [6] | Potency [7] | Potency [8] | Potency [9] | outcome [10] | Potency [11] | outcome [12] | Potency [13] | Potency [14] | Potency [15] | Potency [16] | Potency [17] | Potency [19] | Potency [20]

ClCCCN1CCN(c2cccc(Cl)c2)CC1
inactive: Potency [1] | Potency [2] | Potency [3] | max response [4] -25.9% | Potency [5] | Potency [6] | Potency [7] | Potency [8] | Potency [9] | outcome [10] | Potency [11] | outcome [12] | Potency [13] | Potency [14] | Potency [15] | Potency [16] | Potency [17] | Potency [18] | Potency [19] | Potency [20]

CCCCN(CCCCO)N=O
inactive: Potency [1] | Potency [2] | Potency [3] | max response [4] 3.79% | Potency [5] | Potency [6] | Potency [7] | Potency [8] | Potency [9] | outcome [10] | Potency [11] | outcome [12] | Potency [13] | Potency [14] | Potency [15] | Potency [16] | Potency [17] | Potency [18] | Potency [19] | Potency [20]

CCC(=O)c1ccccc1
inactive: Potency [1] | Potency [2] | Potency [3] | max response [4] 5.66% | Potency [5] | Potency [6] | Potency [7] | Potency [8] | Potency [9] | outcome [10] | Potency [11] | outcome [12] | Potency [13] | Potency [14] | Potency [15] | Potency [16] | Potency [17] | Potency [18] | Potency [19] | Potency [20]

C=C(C)[C@@H]1CC=C(C=O)CC1
inactive: Potency [1] | Potency [2] | Potency [3] | max response [4] -6.37% | Potency [5] | Potency [6] | Potency [7] | Potency [8] | Potency [9] | outcome [10] | Potency [11] | outcome [12] | Potency [13] | Potency [14] | Potency [15] | Potency [16] | Potency [17] | Potency [18] | Potency [19] | Potency [20]

CC1(C)COP(Oc2ccccc2)OC1
inactive: Potency [1] | Potency [2] | Potency [3] | max response [4] -1.45% | Potency [5] | Potency [6] | Potency [7] | Potency [8] | Potency [9] | outcome [10] | Potency [11] | outcome [12] | Potency [13] | Potency [14] | Potency [15] | Potency [16] | Potency [17] | Potency [18] | Potency [19] | Potency [20]

O=C1OC(c2ccc(O)c(S(=O)(=O)O)c2)(c2ccc(O)c(S(=O)(=O)O)c2)c2c(Br)c(Br)c(Br)c(Br)c21
inactive: Potency [1] | Potency [2] | Potency [3] | max response [4] 11.8% | Potency [5] | Potency [6] | Potency [7] | Potency [8] | Potency [9] | outcome [10] | Potency [11] | outcome [12] | Potency [13] | Potency [14] | Potency [15] | Potency [16] | Potency [17] | Potency [18] | Potency [19]

CCOC(=O)C1(c2ccccc2)CCN(CCc2ccc(N)cc2)CC1
inactive: Potency [1] | Potency [2] | Potency [3] | max response [4] -22.8% | Potency [5] | Potency [6] | Potency [7] | Potency [8] | Potency [9] | outcome [10] | Potency [11] | outcome [12] | Potency [13] | Potency [14] | Potency [15] | Potency [16] | Potency [17] | Potency [18] | Potency [19]

OC(Cn1cncn1)(c1ccc(F)cc1)c1ccccc1F (centres undefined)
inactive: Potency [1] | Potency [2] | Potency [3] | max response [4] -0.588% | Potency [5] | Potency [6] | Potency [7] | Potency [8] | Potency [9] | outcome [10] | Potency [11] | outcome [12] | Potency [13] | Potency [14] | Potency [15] | Potency [16] | Potency [17] | Potency [18] | Potency [20]

ClCC(Cl)(Cl)Cl
inactive: Potency [1] | Potency [2] | Potency [3] | max response [4] -0.0203% | Potency [5] | Potency [6] | Potency [7] | Potency [8] | Potency [9] | outcome [10] | Potency [11] | outcome [12] | Potency [13] | Potency [14] | Potency [15] | Potency [16] | Potency [17] | Potency [18] | Potency [19]

O=c1oc2ccccc2c(O)c1C1CCCc2ccccc21 (centres undefined)
inactive: Potency [1] | Potency [2] | Potency [3] | max response [4] 14.6% | Potency [5] | Potency [6] | Potency [7] | Potency [8] | Potency [9] | outcome [10] | Potency [11] | outcome [12] | Potency [13] | Potency [14] | Potency [15] | Potency [16] | Potency [17] | Potency [18] | Potency [19] | Potency [20]

NC(=O)c1cc([N+](=O)[O-])cc([N+](=O)[O-])c1
inactive: Potency [1] | Potency [2] | Potency [3] | max response [4] 4.2% | Potency [5] | Potency [6] | Potency [7] | Potency [8] | Potency [9] | outcome [10] | Potency [11] | outcome [12] | Potency [13] | Potency [14] | Potency [15] | Potency [16] | Potency [17] | Potency [19]

CSc1ccc(C(=O)C(C)(C)N2CCOCC2)cc1
inactive: Potency [1] | Potency [2] | Potency [3] | max response [4] 0.297% | Potency [5] | Potency [6] | Potency [7] | Potency [8] | Potency [9] | outcome [10] | Potency [11] | outcome [12] | Potency [13] | Potency [14] | Potency [15] | Potency [16] | Potency [17] | Potency [20]
